Data from PubChem BioAssay (EPA / NIEHS).
The source made the active and inactive calls. Rule for the calls: active = hit-call score of the fitted dose curve at least 0.9, where 1 is the maximum; inactive = score below 0.9.

Columns and labels:
[1] = BSK_hDFCGF_SRB: Viability Assessment in the BioMAP Diversity Plus: hDFCGF Assay (AID 2283061); conditions: primary human foreskin fibroblasts;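 note: cells exposed to compound for 24 h before the read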
In short: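 Viability was read as total protein: after 10% TCA fixation, wells were stained with 0.1% sulforhodamine B and read at 560 nm. Primary human foreskin fibroblasts were dosed for 24 h, with bidirectional fitting versus DMSO.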

[2] = read-out: TIMP metallopeptidase inhibitor 1 (TIMP1), TIMP1 (gene 7076); assay: BSK_hDFCGF_TIMP1: BioMAP Diversity Plus: hDFCGF Assay for TIMP metallopeptidase inhibitor 1 (TIMP1) Biomarker Activity (AID 2283062); conditions: primary human foreskin fibroblasts; actives raise or lower the signal
In short: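 TIMP-1 measured by ELISA 24 h after chemical dosing of primary human skin fibroblasts, with gain or loss fitted relative to DMSO. Parallel SRB staining (560 nm) monitored overt cytotoxicity.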

[3] = read-out: Monokine induced gamma interferon (MIG), CXCL9 (gene 4283); assay: BSK_hDFCGF_MIG: BioMAP Diversity Plus: hDFCGF Assay for Monokine induced gamma interferon (MIG) Biomarker Activity (AID 2283063); conditions: primary human foreskin fibroblasts; actives raise or lower the signal
In short: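 Human primary foreskin fibroblasts in the hDFCGF system, exposed to test chemical for 24 h; MIG measured by ELISA. Bidirectional curve fitting against DMSO negative control as activity baseline.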

[4] = read-out: Matrix Metallopeptidase 1 (MMP1), MMP1 (gene 4312); assay: BSK_hDFCGF_MMP1: BioMAP Diversity Plus: hDFCGF Assay for Matrix Metallopeptidase 1 (MMP1) Biomarker Activity (AID 2283064); conditions: primary human foreskin fibroblasts; actives raise or lower the signal
In short: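 Primary human foreskin fibroblasts in the hDFCGF system were dosed with test chemical, and MMP1 was measured by ELISA 24 h later. Values come from bidirectional curve fitting against the DMSO baseline.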

[5] = read-out: Vascular cell adhesion molecule 1 (VCAM1), VCAM1 (gene 7412); assay: BSK_hDFCGF_VCAM1: BioMAP Diversity Plus: hDFCGF Assay for Vascular cell adhesion molecule 1 (VCAM1) Biomarker Activity (AID 2283065); conditions: primary human foreskin fibroblasts; actives raise or lower the signal
In short: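 ELISA readout of VCAM-1 on human dermal fibroblast primary cultures, 24 h after chemical exposure. Gain or loss of signal fitted in both directions against DMSO baseline.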

[6] = read-out: Plasminogen activator inhibitor-1 (PAI1), SERPINE1 (gene 5054); assay: BSK_hDFCGF_PAI1: BioMAP Diversity Plus: hDFCGF Assay for Plasminogen activator inhibitor-1 (PAI1) Biomarker Activity (AID 2283066); conditions: primary human foreskin fibroblasts; actives raise or lower the signal
In short: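 Human foreskin fibroblast primary cells, 24 h chemical exposure; PAI-1 measured by ELISA. Bidirectional fitting relative to DMSO; parallel cultures stained with SRB for total protein to flag overt cytotoxicity.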

[7] = read-out: Intercellular Adhesion Molecule 1 (ICAM1), ICAM1 (gene 3383); assay: BSK_KF3CT_ICAM1: BioMAP Diversity Plus: KF3CT Assay for Intercellular Adhesion Molecule 1 (ICAM1) Biomarker Activity (AID 2283067); conditions: primary human keratinocytes with fibroblasts; actives raise or lower the signal
In short: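 Cell-surface ICAM-1 was measured by ELISA 24 h after dosing primary human skin keratinocytes co-cultured with fibroblasts. Parallel SRB staining tracked overt cytotoxicity. Gain or loss of signal was fitted relative to DMSO.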

[8] = read-out: Interferon-gamma inducible Protein 10 (IP10), CXCL10 (gene 3627); assay: BSK_KF3CT_IP10: BioMAP Diversity Plus: KF3CT Assay for Interferon-gamma inducible Protein 10 (IP10) Biomarker Activity (AID 2283068); conditions: primary human keratinocytes with fibroblasts; actives raise or lower the signal
In short: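 KF3CT co-culture (keratinocytes + foreskin fibroblasts), 24 h compound, IP-10 by ELISA; bidirectional fit vs DMSO baseline.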

[9] = BSK_KF3CT_SRB: Viability Assessment in the BioMAP Diversity Plus: KF3CT Assay (AID 2283069); conditions: primary human keratinocytes with fibroblasts;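 note: total protein by sulforhodamine B staining as a cytotoxicity measure; read 24 h after compound addition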
In short: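 Human primary keratinocyte plus foreskin fibroblast co-culture exposed to chemicals for 24 h. Total protein measured by 0.1% sulforhodamine B staining after 10% TCA fixation, read at 560 nm; bidirectional fitting versus DMSO baseline.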

[10] = read-out: Interleukin-1 alpha (IL1a), IL1A (gene 3552); assay: BSK_KF3CT_IL1a: BioMAP Diversity Plus: KF3CT Assay for Interleukin-1 alpha (IL1a) Biomarker Activity (AID 2283070); conditions: primary human keratinocytes with fibroblasts; actives raise or lower the signal
In short: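 Human keratinocyte plus foreskin fibroblast primary co-culture, sampled 24 h after chemical dosing. IL-1a measured by ELISA; responses fitted bidirectionally against DMSO baseline (negative control), so gain or loss of signal both count.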

[11] = read-out: TIMP metallopeptidase inhibitor 2 (TIMP2), TIMP2 (gene 7077); assay: BSK_KF3CT_TIMP2: BioMAP Diversity Plus: KF3CT Assay for TIMP metallopeptidase inhibitor 2 (TIMP2) Biomarker Activity (AID 2283071); conditions: primary human keratinocytes with fibroblasts; actives raise or lower the signal
In short: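 Co-culture of human primary keratinocytes and foreskin fibroblasts, measured 24 h after chemical dosing. TIMP-2 quantified by ELISA and fitted in both directions relative to DMSO. Cytotoxicity checked in parallel cultures by SRB total-protein staining.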

[12] = read-out: Transforming growth factor beta 1 (TGFb1), TGFB1 (gene 7040); assay: BSK_KF3CT_TGFb1: BioMAP Diversity Plus: KF3CT Assay for Transforming growth factor beta 1 (TGFb1) Biomarker Activity (AID 2283072); conditions: primary human keratinocytes with fibroblasts; actives raise or lower the signal
In short: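 Human keratinocyte/foreskin fibroblast co-culture; TGF-b1 measured by ELISA 24 h after dosing, fitted bidirectionally versus DMSO. Cytotoxicity checked in parallel cultures by total protein (SRB staining, 560 nm).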

[13] = read-out: C-C motif chemokine 2 (Homo sapiens) (UniProt P13500); assay: BSK_KF3CT_MCP1: BioMAP Diversity Plus: KF3CT Assay for Monocyte Chemoattractant Protein 1 (MCP1/CCL2) Biomarker Activity (AID 2283073); conditions: primary human keratinocytes with fibroblasts; actives raise or lower the signal
In short: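 ELISA read-out of MCP-1, 24 h post-dose, in primary human skin keratinocytes co-cultured with fibroblasts. Parallel SRB staining monitors cytotoxicity; changes fitted both directions relative to DMSO.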

[14] = read-out: Matrix Metallopeptidase 9 (MMP9), MMP9 (gene 4318); assay: BSK_KF3CT_MMP9: BioMAP Diversity Plus: KF3CT Assay for Matrix Metallopeptidase 9 (MMP9) Biomarker Activity (AID 2283074); conditions: primary human keratinocytes with fibroblasts; actives raise or lower the signal
In short: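 Keratinocyte plus foreskin fibroblast human primary skin co-culture was dosed with chemical and MMP-9 was quantified by ELISA 24 h later. Bidirectional curve fitting used DMSO as negative control and activity baseline.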

[15] = read-out: urokinase plasminogen activator (uPA), PLAU (gene 5328); assay: BSK_KF3CT_uPA: BioMAP Diversity Plus: KF3CT Assay for urokinase plasminogen activator (uPA) Biomarker Activity (AID 2283075); conditions: primary human keratinocytes with fibroblasts; actives raise or lower the signal
In short: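 Human keratinocyte plus foreskin fibroblast primary co-culture exposed to chemical for 24 h. uPA levels were quantified by ELISA, and activity was fitted bidirectionally against a DMSO negative-control baseline.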

CD40, CD40 (gene 958) = assay: BSK_LPS_CD40: BioMAP Diversity Plus: LPS Assay for CD40 Biomarker Activity (AID 2283076); conditions: primary human HUVEC with PBMC; actives raise or lower the signal
In short: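 In the LPS system of human endothelial cells with peripheral blood mononuclear cells, CD40 levels were read by ELISA 24 h post-treatment. Signal changes in either direction were fitted against the DMSO baseline, with parallel SRB protein staining.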

[16] = read-out: E-selectin (Homo sapiens) (UniProt P16581); assay: BSK_LPS_Eselectin: BioMAP Diversity Plus: LPS Assay for Eselectin Biomarker Activity (AID 2283077); conditions: primary human HUVEC with PBMC; actives raise or lower the signal
In short: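 E-selectin ELISA on LPS-stimulated endothelial cell/PBMC co-cultures, read 24 h post-treatment; gains and losses fitted against DMSO. Parallel SRB staining (0.1% SRB after 10% TCA fixation, 560 nm) flags overt cytotoxicity.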

[17] = read-out: Interleukin-8 (IL8), CXCL8 (gene 3576); assay: BSK_LPS_IL8: BioMAP Diversity Plus: LPS Assay for Interleukin-8 (IL8) Biomarker Activity (AID 2283078); conditions: primary human HUVEC with PBMC; actives raise or lower the signal
In short: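 ELISA read-out of IL-8 after 24 h chemical treatment of LPS-activated endothelial/PBMC human primary co-cultures. Changes either up or down relative to DMSO; overt cytotoxicity checked by sulforhodamine B staining in parallel wells.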

[18] = BSK_LPS_SRB: Viability Assessment in the BioMAP Diversity Plus: LPS Assay (AID 2283079); conditions: primary human HUVEC with PBMC;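 note: total protein by sulforhodamine B absorbance as a cytotoxicity measure; measured one day after compound addition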
In short: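 SRB viability endpoint: cells fixed with 10% TCA, stained with 0.1% SRB, read at 560 nm, 24 h post-dose. HUVEC/PBMC co-culture; signal change in either direction scored relative to DMSO.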

[19] = read-out: Interleukin-1 alpha (IL1a), IL1A (gene 3552); assay: BSK_LPS_IL1a: BioMAP Diversity Plus: LPS Assay for Interleukin-1 alpha (IL1a) Biomarker Activity (AID 2283080); conditions: primary human HUVEC with PBMC; actives raise or lower the signal
In short: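 Readout is IL-1a level by ELISA, 24 h post-dose, fitted as gain or loss relative to DMSO. System: LPS-activated human primary co-culture of vascular endothelium and peripheral blood mononuclear cells, with parallel SRB total-protein cytotoxicity.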

Measured: outcome

Chain of E-selectin (Homo sapiens) (P16581 whole entry, looked up): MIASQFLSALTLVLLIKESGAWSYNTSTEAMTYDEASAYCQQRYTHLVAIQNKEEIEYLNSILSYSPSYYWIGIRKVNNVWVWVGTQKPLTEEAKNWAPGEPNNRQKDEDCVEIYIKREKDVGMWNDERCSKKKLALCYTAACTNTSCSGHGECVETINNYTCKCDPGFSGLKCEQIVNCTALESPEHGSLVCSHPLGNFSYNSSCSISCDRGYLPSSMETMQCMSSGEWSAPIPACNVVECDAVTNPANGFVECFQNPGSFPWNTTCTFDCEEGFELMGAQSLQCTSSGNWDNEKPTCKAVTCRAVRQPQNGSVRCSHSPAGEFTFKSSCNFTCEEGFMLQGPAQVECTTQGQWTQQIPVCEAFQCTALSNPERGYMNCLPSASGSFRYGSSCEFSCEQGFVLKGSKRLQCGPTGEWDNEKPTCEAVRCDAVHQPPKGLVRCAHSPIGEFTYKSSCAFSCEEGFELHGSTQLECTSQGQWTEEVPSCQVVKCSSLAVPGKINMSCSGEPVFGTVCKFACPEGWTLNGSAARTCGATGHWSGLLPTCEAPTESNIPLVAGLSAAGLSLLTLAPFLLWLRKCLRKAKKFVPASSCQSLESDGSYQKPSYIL

c1ccc2occc2c1
inactive: all assays above

CCOCCOCCO
not listed: [18]
inactive: all other assays above

Cc1cc(SC2=C(O)C[C@@](CCc3ccc(N)cc3)(C(C)C)OC2=O)c(C(C)(C)C)cc1CO
inactive: all assays above
